# PubChem BioAssay AID651718 (The Scripps Research Institute Molecular Screening Center, 2012)
# Among all 360,000 compounds or so, about 2,700 (0.75%) were called active. The sample holds actives, similar compounds and a random draw of the others, so the mix is not that of the screen. Unmarked numbers belong to inactive results. Rule as the data show it: active = inhibition above about 4.5%; inactive = the rest.
# System: Methionine sulfoxide reductase A (Bos taurus)
# Test: inhibition of methionine sulfoxide reductase A – biochemical, absorbance, bovine, HTS, primary screen (AID 651718);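 also: 0% = vehicle wells with enzyme and 100% = reference inhibitor wells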
# Conditions: purified bovine MsrA, absorbance read-out; at 15.5 µM; active compounds read high
row,SMILES,inhibition
1,O=S1(=O)c2c(cccc2N2CCCCC2)O[C@H](COCc2ccccc2)CN1C1CC1,-0.51%
2,O=S1(=O)N=C(N(CCO)/N=C/c2ccccc2F)c2ccccc21,5.01% (active)
3,COC(=O)C1=C(C)N(Cc2cccc(C(F)(F)F)c2)C(=NCc2ccccc2)NC1c1ccc(Cl)cc1 (configuration not stated),-1.08%
4,CCOC(=O)c1c(NC(=S)NC(=O)/C=C/c2cccs2)sc(C)c1C,-0.71%
5,CCCc1nc(SCC(=O)N2CCCC2)c2c(=O)n(C)c(=O)n(C)c2n1,5.22% (active)
6,Cc1ccc(N2C(=O)CN=C2Nc2nc(C)cc(C)n2)cc1,6.56% (active)
7,O=C(N/N=C/c1ccc2c(c1)OCO2)c1ccc(Cn2cc([N+](=O)[O-])cn2)o1,6.14% (active)
8,CCOC(=O)c1c(C(C#N)C#N)cc(C)nc1C,5.28% (active)
9,OC(CCl)CCl,-0.37%
10,O=c1c(F)cn(C2CCCO2)c(=O)n1Cc1ccccc1Cl (configuration not stated),0.2%
11,CC(=O)Nc1cccc(OCC(=O)/C=C2\N(C)c3ccccc3C2(C)C)c1,3.18%
12,CCc1c(-c2ccccc2OC)ncn1CCc1ccccc1OC,0.48%
13,COc1ccccc1/C=C1\SC(=O)N(CCC(=O)N(C)C2CCS(=O)(=O)C2)C1=O (configuration not stated),1.66%
14,COc1ccc(C)cc1NC(=O)CNCc1cccs1,1.1%
15,O=S1(=O)c2c(cccc2N2CCCC2)O[C@H](COCc2ccccc2)CN1C1CC1,0.28%
16,COc1cc(C2CC(=O)N3CN(Cc4ccccc4)CSC3=C2C#N)ccc1OCc1ccccc1 (configuration not stated),0.9%
17,CCCCN(C(=O)COc1ccc(NC(C)=O)cc1)C1CCS(=O)(=O)C1 (configuration not stated),-0.22%
18,C[C@H](O)[C@@H]1C(=O)N2CCc3c([nH]c4c(-c5ccc6c(c5)OCO6)cccc34)[C@@H]2C[C@@H]1N(C)C(=O)c1ccco1,-0.82%
19,CC(C)CNc1cccc2c1S(=O)(=O)N[C@H](CC(C)C)CO2,2.13%
20,C/C(=N\NC(=O)COc1c(C)cccc1C)c1cccs1,-0.04%
21,Cc1ccc(C)c2[nH]c(=O)c(CN(Cc3cccnc3)C(=S)NCc3ccco3)cc12,0.59%
22,COc1ccc(C2/C(=C(/O)c3ccccc3)C(=O)C(=O)N2C)c(OC)c1 (configuration not stated),4.89% (active)

row,SMILES,inhibition
1,Cc1ccc(C(=O)N/C(=C/C=C/c2ccccc2)C(=O)NCc2ccco2)cc1,3.44%
2,CC1CCN(C(=O)c2ncn3c2C(=O)N[C@@H](C)C3)CC1,0.14%
3,CCOc1ccc2ccccc2c1/C=N/NC(=O)c1c(C)cc(C)[nH]c1=O,2.01%
4,Oc1ccc(/C=N/Nc2ccc(C(F)(F)F)cn2)cc1O,7.63% (active)
5,CC(C)c1ccc(/C=C2\NC(=O)NC2=O)cc1,1.9%
6,Cc1ccccc1C(=O)N[C@H](C(=O)N1CCC[C@H]1C(=O)NCc1ccccc1)C(C)C,0.08%
7,O=C(O)c1ccc(F)c(S(=O)(=O)Nc2ccccc2)c1,-0.45%
8,O=c1c2ccccc2nnn1CSc1nc2sc3c(c2c(=O)n1CC1CCCO1)CCC3 (configuration not stated),-0.37%
9,CN(Cc1ccccc1)C(=O)c1ccc(NC2=NC3CS(=O)(=O)CC3S2)cc1 (configuration not stated),1.72%
10,Nc1[nH]c(C(=O)c2ccccc2)c(-c2ccc(Cl)cc2Cl)c1C(=O)c1ccccc1,-0.16%
11,CCC(C(=O)OC)n1cnc2scc(-c3ccc(C)cc3)c2c1=O (configuration not stated),2.62%
12,CCOc1ccc(/C=N\NC(=O)c2c(C)nc3cc(C)ccn23)cc1,3.14%
13,Cn1c(=O)c2c(nc(N/N=C/c3cccs3)n2Cc2ccc(Br)cc2)n(C)c1=O,-0.37%
14,Cc1ccc(S(=O)(=O)N(C)c2ccc(OCC(=O)OCC(=O)N(CC#N)c3ccccc3)cc2)cc1,0.73%
15,O=C(O)c1ccccc1Cc1ccc(F)c2ccccc12,0.31%
16,Cc1ccc(C(=O)N/C(=C\c2cn(C)c3ccccc23)C(=O)N2CCN(C)CC2)cc1,3.12%
17,COc1ccc(SSc2ccc(OC)cc2C(=O)O)c(C(=O)O)c1,3.29%
18,CCCCC1S/C(=N/N=C/c2cccs2)NC1=O (configuration not stated),0.75%
19,CC1(C)C/C(=N/Nc2ccc([N+](=O)[O-])cc2[N+](=O)[O-])C(C)(C)O1,-0.53%
20,COc1ccccc1-c1n[nH]c2c1[C@H](C)CC[C@H]2C(C)C,12.6% (active)
21,CC(C)(C)NC(=O)CSc1nnc(NC(=O)CCc2ccccc2)s1,0.59%
22,Cc1cccc2cc(C#N)c(N3CCCC3)nc12,7.71% (active)

row,SMILES,inhibition
1,O=[N+]([O-])c1ccc(N=NNc2ccc([N+](=O)[O-])cc2)cc1,0.99%
2,NC(=O)c1ncn([C@@H]2O[C@H](C(=O)O)[C@@H](O)[C@H]2O)n1,0.08%
3,O=C(CSc1nnc(-c2cccnc2)n1Cc1ccco1)c1ccc(Cl)c(Cl)c1,-1.02%
4,COC(=O)c1ccc(OC(=O)c2cnccn2)cc1,0.63%
5,CC(C=Cc1ccccc1)=NNS(=O)(=O)c1ccc([N+](=O)[O-])cc1,0.99%
6,CCN(CC)CCCC(C)n1c2nc(=O)[nH]c(=O)c-2nc2cc(Cl)ccc21 (configuration not stated),14.4% (active)
7,CCN(CC)c1ccc(C(=O)N/N=C(\C)c2cccc(OC)c2)cc1,1.78%
8,COCCNC(=S)N(CCc1c(C)[nH]c2ccc(C)cc12)Cc1cccnc1,-1.51%
9,Brc1ccc(COCCc2cn(Cc3ccccc3)c3ccccc23)cc1,-0.08%
10,Cc1ccc(C)c(N2C(=O)CS/C2=N\NC(=O)c2ccccc2Cl)c1,0.65%
11,O=C1N/C(=N\N=C\c2ccco2)SC1Cc1ccc(F)cc1 (configuration not stated),2.66%
12,Cc1ccc(C)c(NC2=NCC(=O)N2c2ccc3c(c2)OCCO3)c1,0%
13,C[C@@H](CN1C2=NC[C@@H](Cc3ccccc3)N2C[C@H]1Cc1ccc(O)cc1)NC(=O)CCC1CCCCC1,-0.6%
14,O=C(NN=Cc1ccco1)C(=O)Nc1ccc(Cl)c([N+](=O)[O-])c1,-0.74%
15,Cc1ccc(S(=O)(=O)c2c[nH]c3ccc(Cl)cc3c2=O)cc1,-0.29%
16,COc1ccccc1-c1n[nH]nc1C1=CC(=O)CC(C)(C)C1,2.39%
17,Cc1ccc(/C=N/NC(=O)Cn2nc(C)c(Br)c2C)o1,1.58%
18,CC1(C)CC(=O)C=C(c2ccc3ncccc3c2)C1,0.6%
19,Cc1noc(C)c1COc1ccc2ccc(=O)oc2c1,1.22%
20,O=C(O)c1ccc(NN=CC2=C(N3CCOCC3)/C(=C/c3ccccc3)CC2)cc1,2.43%
21,CC(=O)c1ccc(N2CCN(CC(=O)Nc3ccccc3N3CCOCC3)CC2)cc1,4.88% (active)
22,O=C(Cc1ccccc1)N/N=C/c1ccc(Cl)cc1Cl,0.83%

row,SMILES,inhibition
1,C=CCNC(=S)N/N=C/c1ccc(C)s1,4.91% (active)
2,N=C1c2ccccc2-c2ccccc21,0.22%
3,COc1ccccc1C(=O)N/C(=C/c1ccc2c(c1)OCO2)C(=O)Nc1cccc(C(=O)O)c1,5.04% (active)
4,COc1ccc(CCNC(=S)NC(=O)/C=C/c2ccc(C)cc2)cc1OC,0.54%
5,COc1ccc(/C=N/Nc2cc(N3CCOCC3)nc(C)n2)c(OC)c1,5.8% (active)
6,Cc1ccc(N)cc1CN1CCN(c2ncc(Cc3ccccc3)cn2)CC1,-0.75%
7,Cc1n[nH]c(=O)nc1N/N=C/c1cccs1,5.54% (active)
8,Cc1[nH]nc2c1C(c1ccc(Br)cc1)NC2=O (configuration not stated),0.64%
9,Cc1ccc(C)c(CN2CCC(CNC(=O)C3CCCN(c4ncnc5c4nc4n5CCCCC4)C3)CC2)c1 (configuration not stated),1.23%
10,Cc1noc(C)c1NC(=O)Nc1ccc2c(c1)C(=O)N([C@H](C)CO)C[C@H](C)[C@H](CN(C)Cc1ccncc1)OCCCC[C@@H](C)O2,-0.23%
11,O=C(CNC(=O)c1cccs1)N/N=C/c1cccc(Br)c1,0.52%
12,Cn1nc(C(=O)OCC(=O)N(Cc2ccccc2)C(C)(C)C)c2ccccc2c1=O,-1.57%
13,COc1cccc(-c2nn(C)c3sc(C(=O)N4CCN(c5ccccc5)CC4)cc23)c1,4.59% (active)
14,CCN1CCCC1CNC(=O)c1cc2cc(OC)c(OC)cc2[nH]1 (configuration not stated),2.2%
15,CCOC(=O)C(=Cc1ccccc1)C(=O)c1ccccc1,0.49%
16,COc1cc2cc(C(=O)N/N=C/c3cccc(OC)c3OC)[nH]c2cc1OC,5.39% (active)
17,Cc1ccc(C(=O)N2CCCc3ccccc32)c(Cl)c1,-0.31%
18,COc1ccc(CCNC(=O)c2ccccc2-c2ccccc2C(=O)O)cc1OC,-1.11%
19,CN1CCCc2nc(-c3ccccc3)ccc21,-0.16%
20,O=C(C(=O)N1CCC(CNS(=O)(=O)Cc2ccccc2)CC1)c1cc2ccccc2o1,1.99%
21,Cc1cc2c(=O)n(CC(=O)NCC(=O)Nc3ccc(C(C)C)cc3)cnc2s1,-2.15%
